Inconclusive results are not listed. Entries that show only a call come without a potency. Unmarked numbers belong to inactive results. Calls of active or inactive are those of the source. The call rests on the fitted dose curve; in most records, active means well fitted activation curve with a large enough effect in the repeat runs; inconclusive means weak or mixed curves; inactive means flat fitted curve, though single readings scatter.
experiment: A CellTox Green Cytotoxicity Assay to monitor cytotoxicity in HEK293 cells - 8 hour (AID 1224884); settings: CellTox Green fluorescence; series mostly up to 76.8 µM; further: nearly all actives have a fitted effect of over 35% in size
Text: National Center for Advancing Translational Sciences [NCATS]
NIH Chemical Genomics Center [NCGC]
U.S. Environmental Protection Agency [EPA]
National Institutes of Environmental Health Sciences [NIEHS]
National Toxicology Program [NTP]
Cell-based models are critical for drug discovery. Determining the natural cytotoxic effects resulting from test compounds is an essential research activity. A CellTox Green Cytotoxicity Assay to monitor cytotoxicity in real time of continues cell culture during 40 hours of the compound treatment was used to screen Tox21 10K library compounds in Hek293 cells. CellTox Green Cytotoxicity Assay is a nonlytic, homogeneous, biofluorescent method to measure cytotoxicity in cell culture after experimental manipulation. The assay system uses a proprietary asymmetric cyanine dye that is excluded from viable cells but preferentially stains the dead cell's DNA. […] Viable cells produce no appreciable increases in fluorescence. Therefore, the fluorescence signal produced by the binding interaction with dead cell DNA is proportional to cytotoxicity.
The mixture of Hek293 cell suspension and reagents were dispensed at 600cells/6 ul/well in 1536-well tissue culture treated black solid bottom plates using a Multidrop dispenser. After the assay plates were incubated at a 37 C/5% CO2 incubator for 5 hours, 23 nL of compounds dissolved in DMSO, positive and negative controls was transferred to the assay plate by a pintool work station. The plates were incubated at 37 C for 40 hours. The fluorescence intensity were measured at 0h, 8h, 16h, 24h, 32h and 40h time points using ViewLux plate reader during compound treatment.

| SMILES | Potency | cytotoxicity increase |
| --- | --- | --- |
| Cc1occc1SSc1ccoc1C | inactive |  |
| COc1cc(C=C2CCC/C(=C\c3ccc(O)c(OC)c3)C2=O)ccc1O | inactive |  |
| CC(CN(C)C)CN1c2ccccc2CCc2ccccc21 (stereo not given) | inactive |  |
| CC(C)c1ccc(O)c(C(C)C)c1 | inactive |  |
| CC(C)(c1cc(Br)c(O)c(Br)c1)c1cc(Br)c(O)c(Br)c1 | inactive |  |
| C=CC(=O)OCC(O)COc1ccccc1 (stereo not given) | inactive |  |
| Cc1cncc(C)c1 | inactive |  |
| CCCCCCCCCC(=O)N(C)C | inactive |  |
| CC[N+](CC)(CC)Cc1ccccc1 | inactive |  |
| CC(=O)Oc1ccc(C2(c3ccc(OC(C)=O)cc3)Oc3ccccc3NC2=O)cc1 | inactive |  |
| C/C=C/CO | inactive |  |
| C[Si](C)O[Si](C)C | inactive |  |
| O=Cc1ccc(F)cc1 | inactive |  |
| CCCC(O)C(O)CO (stereo not given) | inactive |  |
| CCC1CCCCC1 | inactive |  |
| NCCCC(O)(P(=O)(O)O)P(=O)(O)O | inactive |  |
| C=CC(=C)CC/C=C(\C)CCC=C(C)C |  | 0.0594% [at 15.8 µM] |
| ClC/C=C\CCl | inactive |  |
| CNC(=S)NN | inactive |  |
| CC1=C(/C=C/C(C)=C/C=C/C(C)=C/C(=O)Nc2ccc(O)cc2)C(C)(C)CCC1 | inactive |  |

| SMILES | Potency | cytotoxicity increase |
| --- | --- | --- |
| COc1ccccc1OCCNCC(O)COc1cccc2[nH]c3ccccc3c12 (stereo not given) | inactive |  |
| SCCCCCCCCS | inactive |  |
| COc1cccc(OC)c1O | inactive |  |
| CC1=CP(=O)(c2ccccc2)CC1 (stereo not given) | inactive |  |
| CN(C)CCCN1c2ccccc2CCc2ccccc21 | inactive |  |
| C[C@@]12C(=O)OC(=O)[C@]1(C)C1CCC2O1 | inactive |  |
| C/C=C/C(=O)C1=C(C)CCCC1(C)C | inactive |  |
| CC(C)(c1cc(Br)c(OCCO)c(Br)c1)c1cc(Br)c(OCCO)c(Br)c1 | inactive |  |
| C(=C/c1ccccc1)/c1ccccc1 | inactive |  |
| CN1[C@@H]2CC[C@H]1CC(OC(=O)C(CO)c1ccccc1)C2 (stereo not given in full) | inactive |  |
| CCN(CC)CCCN(c1ccccc1)C1Cc2ccccc2C1 | inactive |  |
| CO[Si](CCC1CCC2OC2C1)(OC)OC (stereo not given) | inactive |  |
| OCCCS | inactive |  |
| CCOC(=O)[C@@](C)(N)Cc1ccc(O)c(O)c1 | inactive |  |
| Clc1ccc(C(c2ccccc2Cl)C(Cl)Cl)cc1 (stereo not given) | inactive |  |
| C=CCCCCCCC=C | inactive |  |
| O=C=NCc1cccc(CN=C=O)c1 |  | -1.28% [at 15.8 µM] |
| CCC(=O)CC(C)CC (stereo not given) |  | 19.1% [at 0.29 µM] |
| C[Si](C)(C)Cl | inactive |  |
| C=CC(C)C#N (stereo not given) | inactive |  |
